“And” between values parts separate entries of the source, which are not always exact repeats. Equal values may be shown once. Inconclusive results are not listed. The source made the active and inactive calls. Unless noted, the call rests on the fitted dose curve; in most records, active means well fitted curve in the direction sought with a large enough effect; inconclusive means small, poorly fitted or top-dose-only effect, or another doubt; inactive means no such curve, though single readings can be large; an effect the other way counts as inactive or inconclusive.

Here are results for seven molecules from PubChem BioAssay (NCATS).

The nature of assay [1]: Cell Viability - H-4-II-E (AID 543).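 Further: cells exposed to compound for 40 hours; on the % scale 0 is the no-effect control and ±100 the full control effect; nearly all actives have a fitted effect of over 35% in size.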 The essentials: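 Rat hepatoma H-4-II-E cells, 1500 per well, treated 40 h at 37 °C in complete medium. Cellular ATP read by CellTiter-Glo luminescence; AC50 from Hill fits of concentration-response.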
The nature of assay [2]: Cell Viability - SH-SY5Y (AID 544).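 Further: cells exposed to compound for 40 hours; nearly all actives have a fitted effect of over 55% in size.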 The following applies: SH-SY5Y neuroblastoma cell viability; viability change, negative = cytotoxic: at 92.2 µM (top of the series). The essentials: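 SH-SY5Y human neuroblastoma cells (1500/well) incubated 5 h, then compound-treated 40 h at 37 °C in complete medium. Viability read as intracellular ATP by CellTiter-Glo luminescence after 20 min; AC50 from Hill-equation fits of qHTS concentration-response.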

Assay [3] can be described thus: Cellular Toxicity (caspase-3) Jurkat (AID 655).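 Further: cells exposed to compound for 16 h at 37 °C before reading.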 The settings on record: Jurkat caspase-3 activation, luminescence; caspase-3 activation: at 92.2 µM (top of the series), DMSO = 0%, tamoxifen = 100%. The method, boiled down: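 Luminescent caspase-3/7 readout (aminoluciferin substrate cleavage) in human T-cell leukemia Jurkat cells after 16 hr compound exposure. Concentration-response normalized to DMSO and 100 uM tamoxifen; AC50 by standard Hill equation.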

Assay [4] can be described thus: Cell Viability - LYMP2-001 (AID 921).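 Further: 0% = DMSO only and full inhibition = tetraoctylammonium bromide control wells; nearly all actives have a fitted effect of over 70% in size.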 The essentials:
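CellTiter-Glo luminescence (intracellular ATP) after 24 hr compound exposure at 37 C, 2500 lymphoblastoid cells/well in complete medium. AC50 fitted with standard Hill equation; tetraoctylammonium bromide positive control.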

A short description of assay [5]: MultiTox-Fluor Cytotoxicity Assay - LYMP1-003 - Live Cells (AID 962).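 Further: cells exposed to compound for 16 hours at 37 °C; 0% = DMSO only and full loss = 92 µM tetraoctylammonium bromide; cytotoxic hits lower the live-cell protease signal.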 The essentials:
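LYMP1-003 lymphoblastoid cells, 2500/well in complete medium, treated 16 h at 37 C; live-cell protease cleavage of GF-AFC read by fluorescence (Ex/Em 405/510) after 60 min reagent; AC50 from Hill fits of concentration-response.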

The nature of assay [6]: Cell Viability - LYMP2-004 (AID 966).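 Further: plate controls were DMSO only for no effect and tetraoctylammonium bromide control for full effect; nearly all actives have a fitted effect of over 65% in size.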 The method, boiled down:
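Lymphoblastoid LYMP2-004 cells, 2500 per well, were preincubated for 5 hr and then treated with compound for 24 h at 37 C in complete medium. Viability was read as cellular ATP by CellTiter-Glo luminescence, and AC50 values were taken from Hill fits to concentration-response data.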

Assay [7] in a line: Cell Viability - LYMP2-015 (AID 971).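 Further: 0% = DMSO only and full effect = 92 µM tetraoctylammonium bromide; nearly all actives have a fitted effect of over 55% in size.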 The method, boiled down:
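LYMP2-015 human lymphoblastoid cells (2500/well) in complete medium, compound-treated 24 h at 37 C; viability read as cellular ATP by CellTiter-Glo luminescence after 30 min at room temperature. AC50 from Hill-equation fits of qHTS concentration-response data.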

Assay [8] in a line: Cell Viability - LYMP2-019 (AID 973).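 Further: 0% = DMSO alone and full effect = 92 µM tetraoctylammonium bromide; nearly all actives have a fitted effect of over 55% in size.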 The method, boiled down:
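Human lymphoblastoid LYMP2-019 cells (2500/well) preincubated 5 h at 37 C, then treated 24 h at 37 C in complete medium. Viability by CellTiter-Glo ATP luminescence after 30 min at room temperature; AC50 from Hill fits.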

Assay [9] can be described thus: Cell Viability - LYMP2-021 (AID 974).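 Further: compound exposure lasts 24 hours at 37 °C; on the % scale 0 is the no-effect control and ±100 the full control effect; nearly all actives have a fitted effect of over 55% in size.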 The method, boiled down:
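Human lymphoblastoid LYMP2-021 cells, 2500/well in complete medium, treated 24 hours at 37 C. Intracellular ATP by CellTiter-Glo luminescence (30 min, RT); AC50 from Hill fits of concentration-response.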

Assay [10] can be described thus: Cell Viability - LYMP2-006 (AID 978). Further: on the % scale 0 is the no-effect control and ±100 the full control effect; nearly all actives have a fitted effect of over 60% in size. The method, boiled down:
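qHTS, 1536-well; 2500 cells/well, 5 hr 37 C; cpd 24 hr 37 C; CellTiter-Glo 30 min RT; luminescence. Tetraoctylammonium bromide pos. ctrl. AC50 via Hill eqn.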

A short description of assay [11]: Cell Viability - LYMP2-007 (AID 979).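 Further: cells exposed to compound for 24 h before reading; 0% = DMSO only and the negative end = 92 µM tetraoctylammonium bromide; nearly all actives have a fitted effect of over 60% in size.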 The method, boiled down:
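Human lymphoblastoid LYMP2-007 cells (2500/well) preincubated 5 h at 37 C, then treated 24 h at 37 C in complete medium. Viability by CellTiter-Glo ATP luminescence after 30 min at room temperature; AC50 from Hill fits.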

A short description of assay [12]: Cell Viability - LYMP2-014 (AID 983).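 Further: plate controls were DMSO only for no effect and 92 µM tetraoctylammonium bromide for full effect; nearly all actives have a fitted effect of over 50% in size.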 The essentials:
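LYMP2-014 human lymphoblastoid cells, 2500/well, treated 24 h at 37 C in complete medium; viability by CellTiter-Glo ATP luminescence after 30 min at room temperature. AC50 from Hill fits of qHTS concentration-response; tetraoctylammonium bromide positive control.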

Assay [13] in a line: Cell Viability - LYMP2-018 (AID 985).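 Further: plate controls were DMSO only for no effect and tetraoctylammonium bromide at 92 µM for full effect; nearly all actives have a fitted effect of over 50% in size.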 The essentials:
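Human lymphoblastoid LYMP2-018 cells, 2500/well, settled 5 hr at 37 C then exposed to compound 24 hr at 37 C; intracellular ATP measured by CellTiter-Glo luminescence. AC50 from Hill-equation concentration-response fits.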

The nature of assay [14]: Cell Viability - LYMP2-020 (AID 986). The method, boiled down: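 Human lymphoblastoid LYMP2-020 cells (2500/well) preincubated 5 h at 37 C, then treated 24 h at 37 C. Viability measured as intracellular ATP by CellTiter-Glo luminescence after 30 min at room temperature; AC50 from Hill fits.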
Assay [15] in a line: Cell Viability - LYMP2-022 (AID 987). The method, boiled down: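 LYMP2-022 lymphoblastoid cells (2500/well, complete medium) were treated with compounds for 24 hours at 37 C; intracellular ATP was then read by CellTiter-Glo luminescence after 30 min at room temperature. AC50 values were derived from Hill-equation fits.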
Assay [16] is described as follows: Cell Viability - LYMP2-026 (AID 989). Further: on the % scale 0 is the no-effect control and ±100 the full control effect; nearly all actives have a fitted effect of over 50% in size. The essentials:
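Human lymphoblastoid LYMP2-026 cells, 2500/well, exposed to compound 24 h at 37 C in complete medium. Viability as intracellular ATP by CellTiter-Glo luminescence; AC50 from Hill fits of qHTS concentration-response.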

A short description of assay [17]: Cell Viability - LYMP1-002 - Assay at 40 hr (AID 994).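 Further: 0% = DMSO only and full inhibition = 92 µM tetraoctylammonium bromide; nearly all actives have a fitted effect of over 60% in size.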 The essentials:
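LYMP1-002 human lymphoblastoid cells (2500/well, complete medium) were treated with compounds for 40 hr at 37 C. Intracellular ATP was measured by CellTiter-Glo luminescence, and AC50 values came from Hill-equation fits of concentration-response data; tetraoctylammonium bromide was the positive control.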

Assay [18] in a line: qHTS assay for small molecule agonists of retinoid X receptor alpha signaling (AID 588544). The following applies: HEK293T RXRa-UAS-bla, beta-lactamase reporter, 18 h; 530 nm emission.
The nature of assay [19]: qHTS assay for small molecule antagonists of the retinoid-related orphan receptor gamma (ROR-gamma) signaling pathway - cell viability counter screen (AID 720652; active means well fitted curve in the direction sought with a large enough effect in the repeat runs; an effect the other way counts as inactive or inconclusive;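 further: CHO reporter cells with doxycycline-induced ROR-gamma expression; compound exposure lasted 16 hr before ATP read; on the % scale 0 is the no-effect control and ±100 the full control effect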). The method, boiled down:
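CHO cells carrying TET-inducible ROR and RORE-luciferase reporter, plated 5 hr, then dosed with compound plus doxycycline. After 16 hr at 37 C, viability read as intracellular ATP by CellTiter-Glo luminescence.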
In general terms: In qHTS, concentration-response curves come from the screen itself.

Assay [20] in a line: Cell Viability - LYMP2-025 (AID 976).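 Further: plate controls were DMSO only for no effect and tetraoctylammonium bromide control for full effect.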 The method, boiled down: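 Human lymphoblastoid LYMP2-025 cells, 2500/well, exposed 24 h at 37 C in complete medium in 1536-well qHTS. Viability as cellular ATP by CellTiter-Glo luminescence; AC50 from Hill fits of concentration-response data.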

`CN(C)C(=O)Nc1ccc(Cl)cc1`: the Potency entry in assay [1], in assay [2], in assay [4], in assay [6], in assay [7] and in assay [8] was “inactive” in each case. The Potency entry in assay [9], in [10], in assay [11], in assay [12], in assay [13] and in assay [14] was “inactive” throughout. The Potency result in assay [15], in assay [16], in assay [17] and in assay [19] was “inactive” in each case. For the same molecule, the caspase-3 activation in assay [3] was -0.0397% (inactive). Besides, the molecule was called inactive in assay [5]. Also, the max response in assay [18] was -9.88% and -12.4%.
Consider `ClC(Br)Br`, for which the Potency entry in assay [1], in [2], in [4], in [6], in assay [7] and in assay [8] was “inactive” throughout. For the same molecule, the Potency entry in assay [9], in assay [20], in assay [10], in assay [11], in [12] and in assay [13] was “inactive” in each case. Further, the Potency result in [14], in assay [15], in assay [16], in assay [17] and in assay [19] was “inactive” in each case. In addition, the caspase-3 activation in assay [3] is 0.0387% (inactive). The call in [5] was inactive. For the same molecule, the max response in assay [18] was -3.88%.
As to `c1ccoc1`, the Potency entry in assay [1], in assay [2], in assay [4], in assay [6], in [7] and in assay [8] was “inactive” each time. Besides, the Potency entry in [9], in assay [20], in assay [10], in assay [11], in assay [12] and in assay [13] was “inactive” throughout. Besides, the Potency entry in assay [14], in assay [15], in assay [16], in assay [17] and in [19] was “inactive” in each case. In addition, the caspase-3 activation in assay [3] was 0.558% (inactive). In addition, the result in assay [5] was inactive. The max response in [18] was -15.5%.
With `Cc1coc2c1CCC(C)C2` (centres undefined), the Potency result in assay [1], in assay [2], in [4], in assay [6], in [7] and in assay [8] was “inactive” each time. Also, the Potency result in assay [9], in assay [20], in assay [10], in assay [11], in [12] and in [13] was “inactive” in each case. The Potency result in assay [14], in [15], in assay [16], in [17] and in [19] was “inactive” in each case. In addition, in [3], the caspase-3 activation was 0.203% (inactive). Further, the molecule was classed as inactive in assay [5]. In addition, the max response in assay [18] is -8.64%.
`CCCCOCC1CO1` (centres undefined): the Potency entry in [1], in assay [2], in assay [4], in assay [6], in assay [7] and in assay [8] was “inactive” in each case. Besides, the Potency result in [9], in assay [20], in assay [10], in assay [11], in [12] and in [13] was “inactive” throughout. Moreover, the Potency result in [14], in [15], in assay [16], in [17] and in assay [19] was “inactive” in each case. In [3], the caspase-3 activation was -0.958% (inactive). Besides, the outcome in assay [5] was inactive. Also, the max response in assay [18] came out at 5.09%.
As for `C=CC(=O)OCCN(C)C`, the Potency result in [1], in [2], in [4], in [6], in assay [7] and in assay [8] was “inactive” each time. For the same molecule, the Potency result in assay [9], in assay [20], in assay [10], in assay [11], in assay [12] and in assay [13] was “inactive” each time. Besides, the Potency entry in assay [14], in assay [15], in [16], in assay [17] and in assay [19] was “inactive” throughout. The caspase-3 activation in assay [3] was 1.53% (inactive). Also, the molecule was classed as inactive in assay [5]. Further, the max response in assay [18] was -14.1%.
Turning to `O=C(O)C(Cl)(Cl)Br`, the Potency entry in assay [1], in assay [2], in assay [4], in assay [6], in assay [7] and in [8] was “inactive” throughout. In addition, the Potency result in assay [9], in assay [20], in assay [10], in [11], in [12] and in assay [13] was “inactive” throughout. Further, the Potency entry in [14], in assay [15], in [16], in assay [17] and in assay [19] was “inactive” each time. Besides, in assay [3], the caspase-3 activation was 1.43% (inactive). The outcome in assay [5] was inactive. For the same molecule, the max response in assay [18] was -15.6%.
